Assay [1] deals with Schistosoma mansoni schistosomula (LE). As to the kind of experiment: XTT viability relative to DMSO control; higher = more viable (less active). The following applies: 72 h; 10 µM. On the procedure: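 XTT/PMS was then added for a further 24 h (72 h total) and A450 was read. % viability = (sample - heat-killed control)/(DMSO control - heat-killed control) x 100, from duplicate wells in two independent experiments.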
A general note: Tetrazolium assays rely on reduction of a dye to a coloured formazan, in cell work by metabolically active cells.

Assay [2] relates to Schistosoma mansoni schistosomula (NMRI). As to the kind of experiment: phenotypic severity score (0-4); higher = more antischistosomal effect, active = 2 or more. The following applies: 10 µM.
Assay [3] deals with Schistosoma mansoni schistosomula (Liberian). The experiment in a line: drug effect (1 - score/DMSO control score) (fraction); higher = more antischistosomal effect, active = 0.5 or more; extreme values may be limits of the assay. The following applies: 10 µM. In outline:
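Liberian-strain Schistosoma mansoni schistosomula, mechanically transformed from cercariae and pre-incubated at least 12 h, were exposed in duplicate (50 per well, flat-bottom 96-well plates) to 10 µM compound in Medium 199 with 5% FCS at 37 °C, 5% CO2, with 0.1% DMSO control wells. Wells were scored visually (10×) at 24, 48 and 72 h on a quarter-point scale from 3 (normal) to 0 (dead). Drug effect was derived from the mean test-well score relative to the mean DMSO-control score. Negative values were set to zero, and plates were valid only if control wells averaged at least 2.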
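Throughout, for phenotypic severity score (0-4): visual microscopic scoring of shape, motility and density changes versus 0.5% DMSO solvent controls, one point per descriptor, degeneracy or death scored 4, mean of duplicate wells.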

With `c1ccc(Oc2ccc(-c3cc(N4CCNCC4)[nH]n3)cc2)cc1`, the XTT viability in assay [1] came to 25.2%. The phenotypic severity score in assay [2] (24 h), in assay [2] (48 h) and in assay [2] (72 h) was 2 (active) throughout. Further, the drug effect in assay [3] (24 h) was 0.05 (inactive); in assay [3] (48 h) it was 0.15 (inactive); in assay [3] (72 h), 0.444 (inactive).
Turning to `COc1ccc(-c2nn(C(C)C)c3ncnc(N)c23)cc1OC`, in assay [1], the XTT viability was 95.2%. For the same compound, the phenotypic severity score in assay [2] (24 h), in assay [2] (48 h) and in assay [2] (72 h) was 0 (inactive) throughout. The drug effect in assay [3] (24 h) was 0.05 (inactive); in assay [3] (48 h), 0.0556 (inactive); in assay [3] (72 h) it was 0.0556 (inactive).
Turning to `C[C@]1(O)C[C@@H](c2nc(-c3ccc4ccc(-c5ccccc5)nc4c3)c3c(N)nccn32)C1`, in assay [1], the XTT viability stood at 64%. Also, the phenotypic severity score in assay [2] (24 h), in assay [2] (48 h) and in assay [2] (72 h) was 0 (inactive) in each case. The drug effect in assay [3] (24 h) is 0.05 (inactive); in assay [3] (48 h), 0.027 (inactive); in assay [3] (72 h), 0.111 (inactive).
With `CCc1ccc([C@@H]2C[C@H](C(F)(F)F)n3ncc(C(=O)NCc4ccc(OC)cc4)c3N2)cc1`, in assay [1], the XTT viability turned out to be 99.5%. Moreover, the phenotypic severity score in assay [2] (24 h) is 1 (inactive); in assay [2] (48 h), 1 (inactive); in assay [2] (72 h), 0 (inactive). Besides, the drug effect was 0.1 (inactive) in assay [3] (24 h), 0.111 (inactive) in assay [3] (48 h) and 0.0556 (inactive) in assay [3] (72 h).
With `Cc1ccc(-c2cc(C(=O)Nc3cccnc3)c3cc(Br)ccc3n2)cc1`, the XTT viability in assay [1] was 146%. For the same compound, the values for the phenotypic severity score in assay [2] (24 h), in assay [2] (48 h) and in assay [2] (72 h) were 2 (active), 1 (inactive) and 0 (inactive), respectively. For the same compound, the values for the drug effect in assay [3] (24 h), in assay [3] (48 h) and in assay [3] (72 h) were 0.5 (active), 0.667 (active) and 1 (active), respectively.
As to `NCCN(C(=O)c1ccc(Cl)cc1Cl)c1ccc(OCc2ccc(Cl)cc2)cc1`, the XTT viability in assay [1] was 22.7%. Further, the phenotypic severity score in assay [2] (24 h), in assay [2] (48 h) and in assay [2] (72 h) was 0 (inactive) each time. In addition, the drug effect in assay [3] (24 h) was 0.4 (inactive); in assay [3] (48 h), 0.333 (inactive); in assay [3] (72 h), 0.312 (inactive).
For the compound `CCCn1c(CNc2ccccc2O)nc2ccccc21`, the XTT viability in assay [1] turned out to be 337%. Moreover, the phenotypic severity score in assay [2] (24 h), in assay [2] (48 h) and in assay [2] (72 h) was 0 (inactive) in each case. In addition, the results for the drug effect in assay [3] (24 h), in assay [3] (48 h) and in assay [3] (72 h) were 0.136 (inactive), 0.2 (inactive) and 0.182 (inactive), respectively.
On to `Cc1cc(C)c2cc(C(=O)NC3CCCCCCC3)[nH]c2c1`, for which, in assay [1], the XTT viability was 124%. Also, the phenotypic severity score in assay [2] (24 h) was 0 (inactive); in assay [2] (48 h), 1 (inactive); in assay [2] (72 h), 0 (inactive). The drug effect in assay [3] (24 h) was 0.316 (inactive); in assay [3] (48 h) it was 0.333 (inactive); in assay [3] (72 h) it was 0.438 (inactive).
Consider `CS(=O)(=O)N1CCC(CCn2nc(Cc3cccc4ccccc34)c3c(N)ncnc32)CC1`, for which, in assay [1], the XTT viability was determined as 90.7%. Further, the phenotypic severity score in assay [2] (24 h), in assay [2] (48 h) and in assay [2] (72 h) was 0 (inactive) each time. For the same compound, the drug effect in assay [3] (24 h) is 0.273 (inactive); in assay [3] (48 h), 0.45 (inactive); in assay [3] (72 h), 0.509 (active).
Take `Cc1ccc2c(c1C)NC(=O)C21NN=C(c2ccccc2)S1` (stereo not drawn): the XTT viability in assay [1] was determined as 125%. Further, the phenotypic severity score in assay [2] (24 h) was 2 (active); in assay [2] (48 h), 0 (inactive); in assay [2] (72 h) it was 0 (inactive). The drug effect in assay [3] (24 h) was < 0 (inactive); in assay [3] (48 h), 0.135 (inactive); in assay [3] (72 h), 0.222 (inactive).
Turning to `N#Cc1ccc(-c2ccc(OCC(N)=O)cc2)cc1`, the XTT viability in assay [1] came out at 73.9%. Moreover, the phenotypic severity score is 0 (inactive) in assay [2] (24 h), 1 (inactive) in assay [2] (48 h) and 0 (inactive) in assay [2] (72 h). In addition, the drug effect in assay [3] (24 h) was 0.182 (inactive); in assay [3] (48 h) it was 0.2 (inactive); in assay [3] (72 h), 0.127 (inactive).
With `CCC(C)NC(=O)c1ccc(NC(=O)C2(c3ccccc3)CCCC2)cc1` (stereo not drawn), the XTT viability in assay [1] came out at 90.6%. Besides, the phenotypic severity score in assay [2] (24 h), in assay [2] (48 h) and in assay [2] (72 h) was 0 (inactive) throughout. The values for the drug effect in assay [3] (24 h), in assay [3] (48 h) and in assay [3] (72 h) were 0.05 (inactive), 0.027 (inactive) and 0.0303 (inactive), respectively.
In the case of `CCCS(=O)(=O)N1CCC(CO)(Cc2ccccc2C(F)(F)F)CC1`, the XTT viability in assay [1] was 95.7%. Further, the phenotypic severity score is 2 (active) in assay [2] (24 h), 4 (active) in assay [2] (48 h) and 4 (active) in assay [2] (72 h). The drug effect is 0.243 (inactive) in assay [3] (24 h), 0.278 (inactive) in assay [3] (48 h) and 0.75 (active) in assay [3] (72 h).
As to `Cc1cc(Cl)ccc1NC(=O)CCc1ccc(S(=O)(=O)NCC(C)C)cc1`, the XTT viability in assay [1] is 107%. Besides, the phenotypic severity score in assay [2] (24 h), in assay [2] (48 h) and in assay [2] (72 h) was 0 (inactive) each time. Besides, the drug effect is 0.2 (inactive) in assay [3] (24 h), 0.278 (inactive) in assay [3] (48 h) and 0.375 (inactive) in assay [3] (72 h).
Take `COc1cccc(-n2nnnc2S(=O)(=O)Cc2ccccc2)c1`: the XTT viability in assay [1] is -7.15%. Also, the phenotypic severity score in assay [2] (24 h), in assay [2] (48 h) and in assay [2] (72 h) was 4 (active) throughout. Also, the drug effect in assay [3] (24 h), in assay [3] (48 h) and in assay [3] (72 h) was 1 (active) each time.
In the case of `COc1cc(C(F)(F)F)nc2ccc(C)c(N)c12`, in assay [1], the XTT viability turned out to be 79.3%. Moreover, the phenotypic severity score in assay [2] (24 h), in assay [2] (48 h) and in assay [2] (72 h) was 0 (inactive) in each case. Moreover, the drug effect is 0.136 (inactive) in assay [3] (24 h), 0.05 (inactive) in assay [3] (48 h) and 0.0526 (inactive) in assay [3] (72 h).
Consider `CC(C)(C)CN1C(=O)C(c2ccccc2)(c2ccccc2)N=C1N`, for which, in assay [1], the XTT viability is 88.6%. Also, the phenotypic severity score in assay [2] (24 h), in assay [2] (48 h) and in assay [2] (72 h) was 0 (inactive) each time. The drug effect is 0.1 (inactive) in assay [3] (24 h), 0.135 (inactive) in assay [3] (48 h) and 0.273 (inactive) in assay [3] (72 h).
Turning to `O=C1Nc2ccc(Br)cc2C12NCCc1c2[nH]c2ccccc12` (stereo not drawn), in assay [1], the XTT viability stood at 109%. Besides, the phenotypic severity score in assay [2] (24 h), in assay [2] (48 h) and in assay [2] (72 h) was 0 (inactive) in each case. Besides, the values for the drug effect in assay [3] (24 h), in assay [3] (48 h) and in assay [3] (72 h) were 0.05 (inactive), 0.0811 (inactive) and 0.167 (inactive), respectively.
With `CCCCc1ccc(NC(=O)Nc2ccc(O[C@H]3CCCC[C@@H]3N(C)c3ccccc3)c(F)c2)cc1`, the XTT viability in assay [1] is 33.7%. For the same compound, the phenotypic severity score in assay [2] (24 h), in assay [2] (48 h) and in assay [2] (72 h) was 0 (inactive) each time. The drug effect was 0.111 (inactive) in assay [3] (24 h), 0.312 (inactive) in assay [3] (48 h) and 0.875 (active) in assay [3] (72 h).

The values above are taken from the supplement of paper PMC6805474.
